# Screening results: PubChem, National Center for Advancing Translational Sciences (NCATS)
# TDP1 inh: TDP1 (human) enzyme inhibition | Q9NUW8 | 350,000 compounds, 0.28% hits | recombinant TDP1, AlphaScreen DNA substrate cleavage | Potency, µM (top dose mostly 130 µM), inactives show top-dose activity change, negative = inhibition, usual class: inhibitors; note: potency is the fitted concentration of half-maximal effect; % is set by controls: 0 for no effect and ±100 for the full control effect; nearly all actives have a fitted effect of over 40% in size
# Target sequence (Q9NUW8 whole entry, looked up): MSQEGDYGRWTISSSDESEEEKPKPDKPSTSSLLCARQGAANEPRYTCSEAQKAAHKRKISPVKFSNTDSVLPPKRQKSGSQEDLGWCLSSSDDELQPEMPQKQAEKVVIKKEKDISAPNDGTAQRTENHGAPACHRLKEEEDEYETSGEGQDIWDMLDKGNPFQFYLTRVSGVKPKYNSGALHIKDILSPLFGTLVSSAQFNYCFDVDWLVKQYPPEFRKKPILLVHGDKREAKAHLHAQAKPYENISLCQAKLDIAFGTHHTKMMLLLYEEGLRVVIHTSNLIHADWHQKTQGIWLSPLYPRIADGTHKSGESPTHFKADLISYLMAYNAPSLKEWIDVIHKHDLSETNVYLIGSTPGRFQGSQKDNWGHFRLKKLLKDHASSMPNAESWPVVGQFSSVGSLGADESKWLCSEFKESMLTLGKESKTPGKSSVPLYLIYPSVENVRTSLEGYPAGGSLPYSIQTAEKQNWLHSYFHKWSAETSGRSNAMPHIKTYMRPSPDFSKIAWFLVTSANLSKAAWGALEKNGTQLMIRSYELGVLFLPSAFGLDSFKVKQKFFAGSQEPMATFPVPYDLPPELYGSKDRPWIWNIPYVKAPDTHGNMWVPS
#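 Recombinant E. coli-expressed Tdp1 (1 nM) preincubated with compound 15 min at RT, then 5'-biotin/3'-phosphotyrosine-FITC DNA substrate (15 nM) added for 5 min. AlphaScreen beads (10 ug/ml) added, 10 min RT; tyrosine-FITC cleavage read as signal loss.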
# HepG2 viability: counter-screen for TGF-b inhibitors: cytotoxicity in HepG2 cells | HepG2 CAGA-GFP viability, ATP luminescence, 18 h | Potency, µM (doses to about 46.1 µM), inactives show at the highest dose activity change, negative = cytotoxicity, actives largely listed as cytotoxic | 410,000 compounds, 0.76% hits | AID 588856; note: potency is the fitted concentration of half-maximal effect
#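 HepG2 CAGA-GFP cells (1000/well, DMEM with 1% FBS) received compound, then TGF-beta at 500 pg/mL final, and were incubated 18 hours at 37 degrees C. Viability was read by CellTiter-Glo luminescence. Media-only wells were set as complete cell-killing and DMSO as no toxicity.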
# TGFb SMAD3 inh: blocks TGF-b signaling. Potency, µM (top dose mostly 46.1 µM), without a hit: at the top dose activity, negative = inhibition, usual class: inhibitors. AID 588855. 410,000 compounds, 1.2% hits. HepG2 CAGA-GFP TGF-b/SMAD3 reporter, GFP fluorescence, 18 h; TGF-beta stimulated, 500 pg/mL final; note: potency is the fitted concentration of half-maximal effect; % is set by controls: 0 for no effect and ±100 for the full control effect; nearly all actives have a fitted effect of over 65% in size
#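 Inhibition of TGF-beta-driven CAGA-GFP reporter expression in HEPG2 cells is measured by cellular GFP fluorescence after 18 h stimulation with 500 pg/mL recombinant TGF-beta in 1% FBS medium at 37 degrees C.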
# IL1B secr inh: inflammasome signaling inhibition, IL-1 beta readout. AID 743279. THP-1 LPS/ATP IL-1B secretion, AlphaLISA, 16 h; hits give low values. activity change, % at 57.5 µM. 360,000 compounds, 4.7% hits; in the data active = activity change below about -50%; inconclusive = mostly about -30% to -49%; note: % is set by controls: 0 for no effect and ±100 for the full control effect
#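 THP-1 cells pretreated 1 hr with compounds (up to 57.5 uM final), then stimulated with LPS (250 ng/mL final) plus ATP (1.25 mM final); secreted IL-1B measured by AlphaLISA after 16 hr, decreased signal indicating inhibition.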
# TDP1 cell CPT: growth inhibition of DT40 Tdp1-/-;hTDP1 cells with camptothecin (screen for TDP1 inhibitors); chicken DT40 Tdp1-/-;hTDP1 cells + 20 nM CPT, ATP luminescence, 48 h; Potency, µM (top dose mostly 46.2 µM), without a hit: at the highest dose activity change, negative = growth inhibition, usual class: inhibitors; 420,000 compounds, 12% hits; AID 686979; note: potency is the fitted concentration of half-maximal effect; % is set by controls: 0 for no effect and ±100 for the full control effect; nearly all actives have a fitted effect of over 55% in size
#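 Cell growth measured by CellTiter-Glo luminescence after a minimum 48 h, 37 C compound exposure with 20 nM CPT in Tdp1-knockout DT40 cells stably expressing hTDP1, seeded 400/well; qHTS titration format.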
# DT40 TDP1 no CPT: qHTS for Inhibitors of human tyrosyl-DNA phosphodiesterase 1 (TDP1): qHTS in cells in absence of CPT. DT40 Tdp1-/- hTDP1 cells, no CPT, ATP luminescence, 48 h. Potency, µM (top dose mostly 46.2 µM), inactives show at the top dose activity change, negative = growth inhibition, actives largely listed as inhibitors. 420,000 compounds, 15% hits. AID 686978, 2013; note: potency is the fitted concentration of half-maximal effect; % is set by controls: 0 for no effect and ±100 for the full control effect; nearly all actives have a fitted effect of over 55% in size
#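 Seeded 400 DT40-hTDP1 cells/well (vehicle DMSO, no 20 nM CPT); pinned compounds; ≥48 hr at 37 °C; CellTiter-Glo luminescence as viability measure.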
# Numbers without * were called inactive; ? = inconclusive; / = not tested or not shown; ! = a repeat was not active; [ ] = dose if it differs, or a comment. The list is not random: actives were taken first. Their share in the collection is about 18%. Unless noted, calls come from the whole dose curve; as a rule, active = well fitted curve in the direction sought with a large enough effect; inconclusive = small, poorly fitted or top-dose-only effect, or another doubt; inactive = no such curve, though single readings can be large; an effect the other way counts as inactive or inconclusive.
SMILES,TDP1 inh,HepG2 viability,TGFb SMAD3 inh,IL1B secr inh,TDP1 cell CPT,DT40 TDP1 no CPT
CCOP(=S)(OCC)O/N=C(\C#N)c1ccccc1,/,/,/,/,-1.4%,-28.1%
OC[C@H]1O[C@@H](n2cnc3cc(Cl)c(Cl)cc32)[C@H](O)[C@H]1O,8.9%,/,/,/,16.4µM*,?
N#CC1c2ccccc2-n2nncc2CN1C(=O)CCc1ccccc1 (stereo unspecified),/,-2.8%,-28.9%,-4.4,14.6µM*,10.3µM*
O=C1c2ccccc2-n2nnnc2C2c3ccccc3-n3nncc3CN12 (stereo unspecified),/,14.9%,1.6%,0.0,-11.7%,-0.9%
CC(C)NC(C)C,18.9%,/,/,/,1.7%,-0.1%
Cc1c(N=Nc2c(O)n(Cc3ccccc3)c(=O)[nH]c2=O)c(=O)n(-c2ccccc2)n1C,9.5%,-25.4%,-17.9%,21.3,16.4µM*,11.6µM*
COc1cc2c(cc1OC)-c1c(OC)c(OC)c(OC)c3ccnc(c13)C2=O,0.0%,-32.3%,-17.3%,?,4.11µM*,3.66µM*
Cn1nc(-c2ccc(OCC(=O)N3CCN(Cc4ccccc4)CC3)cc2)c2ccccc2c1=O,5.2%,-25.8%,-18.9%,5.0,13µM*,6.51µM*
Oc1cccc(Cl)c1,3.7%,/,/,/,/,/
COC(=O)C12CC3=C[C@H](CC3=O)Cc3ccccc3[C@@H]1CNC2=O (stereo partly specified),6.9%,/,/,/,/,/
CC(=O)c1c(O)cc2c3c1OC(C)(C)C1CCC(C)(CC31)O2 (stereo unspecified),/,-19.8%,-10.6%,2.0,20.6µM*,13µM*
O=C(Cn1c(=O)oc2cc(S(=O)(=O)N3CCCC3)ccc21)NCc1ccc(Cl)cc1,5.1%,-33.5%,-9.2%,/,16.4µM*,20.6µM*
N[C@H](CCCP(=O)(O)O)C(=O)O,10.7%,/,/,/,4.2%,-2.9%
N.N.N.N.N.N.N.N.N.N.N.N.N.N.O.O.[Cl-].[Cl-].[Cl-].[Cl-].[Cl-].[Cl-].[Ru].[Ru].[Ru],15.1%[56.1 µM],/,/,/,/,/
Cc1cccc(NC(=O)Cn2c(=O)oc3cc(S(=O)(=O)NCc4ccccc4)ccc32)c1,-3.9%,-31.1%,-34.8%,/,?,?
COC(=O)C1=C(c2ccccc2)C[C@@H]2CC[C@H]1N2C(=O)N1CCC(O)CC1,/,-9.2%,-20.5%,26.8,-4.9%,6.3%
COc1ccccc1CN1CCN(C(=O)COc2cccc(C)c2)CC1,-5.2%,-12.9%,-0.9%,-5.7,?,20.6µM*!
COc1cccc(-c2nnc3n(Cc4ccccc4Cl)c(=O)c4ccccc4n23)c1O,5.7%,-42.7%,-20.9%,/,?,?
COc1ccc(CNCCc2ccc(Cl)cc2)c(OC)c1OC,/,-65.1%,-21.3%,-16.6,16.4µM*,9.2µM*
Cc1c(Cl)cccc1NC(=O)NCCOCCn1c(=O)oc2ccccc21,-2.3%,-25.7%,?,/,8.2µM*,7.31µM*
COc1ccc2c(c1)c(CCN)c(C)n2Cc1ccccc1,/,-123.2%,?,-51.7*,?,20.6µM*
CCCOc1ccc(C2SCC(=O)Nc3c2c(C)nn3-c2cccc(C)c2)cc1OC (stereo unspecified),2.9%,-22.2%,?,/,16.4µM*,20.6µM*
CC1CN(c2ccccc2)NC1=O (stereo unspecified),-3.5%,21.3%,-20.2%,8.5,13µM*,?
COP(=O)(OC)c1nc(-c2cccc3ccccc23)oc1N1CCOCC1,3.5%,-37.1%,3.6%,-10.9,-15.2%,18.4µM*
COc1ccc(/C=C/c2cc(O)cc(O)c2)cc1,10.1%[56.1 µM],/,/,/,2.59µM*,4.61µM*
SMILES,TDP1 inh,HepG2 viability,TGFb SMAD3 inh,IL1B secr inh,TDP1 cell CPT,DT40 TDP1 no CPT
O=c1oc2ccccc2c(O)c1C(c1ccccn1)c1c(O)c2ccccc2oc1=O,8.6%,0.5%,34.4%,41.0,-1.2%,4.0%
COC(=O)c1ccc(CN2CCN(Cc3ccccc3)CC2)cc1,-1.0%,46.8%,-14.2%,8.0,-12.7%,-12.9%
CC(C)C[C@H](NC(=O)[C@H](Cc1ccccc1)NC(=O)CNC(=O)[C@@H](NC(=O)[C@@H](N)Cc1ccc(O)cc1)[C@H](C)O)C(=O)N[C@H](C(=O)O)[C@H](C)O,-1.2%,/,/,/,-25.3%[4.12 µM],-6.3%[4.12 µM]
C[C@]12CCC3C(CCC4=CC(O)CC[C@@]43/C=N/O)C1(O)CCC2C1=CC(=O)OC1 (stereo partly specified),/,-53.5%,7.94µM*,-71.3*,4.4%,?
Nc1c(C(=O)Nc2ccc(Br)cc2F)sc2nc3c(cc12)N1CCC3CC1,-1.9%,-21.5%,-0.3%,/,/,/
COc1cccc(C(=O)c2c(N)c(-c3nc(-c4ccccc4)cs3)c3ccccn23)c1,0.0%,-5.7%,0.8%,/,?,20.6µM*
Cc1cccc(NC(=O)c2ccc(F)c(S(=O)(=O)N3CCN(c4ccc(F)cc4)CC3)c2)c1,0.0%,-0.5%,-21.4%,/,?,16.4µM*
O=C1c2ccccc2S(=O)(=O)c2cc(C(=O)N3CCN(c4c(Cl)cncc4Cl)CC3)ccc21,/,1.2%,-12.4%,-0.5,?,14.6µM*
N[C@H](C(=O)O)[C@@H]1CC(Cl)=NO1,/,/,/,/,1.68µM*,2.11µM*
CC1CCCC(C)N1c1nnc(NC(=O)Cn2c(=O)oc3ccccc32)s1 (stereo unspecified),1.1%,-5.8%,-0.4%,11.4,-20.2%,13µM*
CC1=C[C@H](O)CC(C)(C)[C@H]1/C=C/C(C)=C/C=C/C(C)=C/C=C/C=C(C)/C=C/C=C(C)/C=C/C1=C(C)C[C@@H](O)CC1(C)C,/,/,/,/,-75.4%,?
C[C@]12CC[C@H]3C(=CCc4cc(O)ccc43)[C@@H]1CCC2=O,2.7%,23.4%,35.3%,-0.2,?,?
CC1=CP(=O)(Oc2ccc([N+](=O)[O-])cc2)CC1 (stereo unspecified),/,-41.1%,17.6%,1.0,-22.8%,-2.8%
CN(C)C(=O)Oc1cccc(NC(=O)c2ccccc2C(F)(F)F)c1,-3.7%,-8.2%,23.5%,14.7,-4.1%,-0.7%
